Experimental data reported in PMC5540273 (PLoS ONE, 2017).

The compounds below were run on MAPKAPK5. Conditions: concentration: 1 μM, replicates: in singlicate; n = 1.
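Also: KINOMEscan kinase panel screen.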

| Compound | %Inh [%] |
| --- | --- |
| Cc1ccc(C(=O)NCC(N)=O)cc1-n1c(C)cc(OCc2ccc(F)cc2F)c(Br)c1=O | 0 |
| CCn1cnc2c(N)ncnc21 [GW345098] | 10 |
| NCCNS(=O)(=O)c1ccc(-c2ccnc3[nH]ccc23)cc1 [GSK977617] | 0 |
| O=C(NCCNc1ccnc(Nc2ccc(F)cc2)n1)c1cc2ccccc2s1 [GSK1379874] | 0 |
| Cc1cccc(-c2nc(-c3ccc(S(C)(=O)=O)cc3)sc2-c2ccncc2)c1 | 0 |
| Cl.Oc1cccc(Nc2ccnc3cc(-c4ccncc4)ccc23)c1 [GW494601] | 0 |
| O=C(NOCC1CC1)c1ccc(F)c(F)c1Nc1ccc(I)cc1Cl | 0 |
| N#Cc1ccc(-c2cc(-c3c[nH]nc3-c3ccccn3)ccn2)cc1 [GW693028] | 0 |
| Cc1c2ccc(N(C)c3ccnc(Nc4cccc(S(N)(=O)=O)c4)n3)cc2nn1Cc1ccccc1.Cl.Cl [GW787226] | 0 |
| CN1c2ccc(CNc3ccc(F)cc3)cc2-c2c(cnn2C)S1(=O)=O | 0 |
| CC(=O)Nc1ccc(COc2ccc(Nc3ccnc4cc(-c5ccccn5)ccc34)cc2)cc1.Cl [GW440148] | 2 |
| COCCNC(=O)c1ccc(-c2cc(C(=O)NC3CC3)cc(F)c2C)cc1 [GW868318] | 5 |
| Cl.Nc1ncnc2occ(-c3ccc(NC(=O)Nc4cc(C(F)(F)F)ccc4F)cc3)c12 [SB-707548] | 0 |
| N#Cc1c(N2CCOCC2)sc(-c2ccn[nH]2)c1-c1ccc(Cl)cc1 | 2 |
| COc1cc2ncn(-c3cc(OCc4sccc4Cl)c(C(N)=O)s3)c2cc1OC [GSK448459] | 0 |
| CNc1ncnc2[nH]ncc12 [SKF-18355] | 0 |
| CC(C)(CN)c1nc(-c2ccc(Cl)c(O)c2)c(-c2ccncc2)[nH]1.O=C(O)C(F)(F)F [SB-477794] | 0 |
| O=C1Cc2cc(Nc3nc(NCc4cccc(S(=O)(=O)C(F)(F)F)c4)ncc3C(F)(F)F)ccc2N1 | 30 |

| Compound | %Inh [%] |
| --- | --- |
| CC(C)Oc1ccc2c(-c3ccnc(Nc4ccc(N5CCN(C)CC5)cc4)n3)cnn2n1 [GW696155] | 0 |
| NCC(NC(=O)c1cc(-c2cn[nH]c2)c(-c2ccnc3[nH]ccc23)s1)c1ccccc1.O=C(O)C(F)(F)F.O=C(O)C(F)(F)F (centres unmarked) [GSK1325775] | 0 |
| CCc1ccnc(/C=C/c2n[nH]c3cc(Sc4ccccc4C(=O)NC)ccc23)c1 | 0 |
| COc1ccc(COc2cc(-n3cnc4ccccc43)sc2C(N)=O)cc1 [GSK1024304] | 0 |
| O=c1cc(N2CCOCC2)nc2n(Cc3cccc4ccccc34)ccn12 [GSK2333389] | 0 |
| Nc1nc(-c2ccc3c(N)n[nH]c3c2)cc(N2CCCC2)n1 [GSK2227430] | 0 |
| COc1ccc(S(=O)(=O)NC2CCN(c3cc(C)nc(Nc4cccc(C#N)c4)n3)CC2)cc1.O=C(O)C(F)(F)F [GSK1653539] | 0 |
| Fc1ccc(-c2nn3c(OCC(F)(F)F)cccc3c2-c2ccncc2)cc1 [GW514784] | 0 |
| Nc1nccc(-c2c(-c3ccc(F)cc3)ncn2C2CCN(CC(F)(F)F)CC2)n1 [SB-236560] | 0 |
| NS(=O)(=O)CCc1cccc(Nc2nccc(-c3c(-c4cccc(NC(=O)c5c(F)cccc5F)c4)nn4ccccc34)n2)c1 [GSK336735] | 0 |
| O=C(NCCNc1ccnc(Nc2ccc(F)cc2)n1)Nc1ccccc1F [GSK1379880] | 0 |
| Cc1ccc(NC(=O)c2ccnc(N3CCN(C)CC3)c2)cc1-c1ccc(C(=O)NCC2CC2)cc1 [GW775604] | 0 |
| O=c1cc(N2CCOCC2)nc2n(Cc3cccc(Cl)c3Cl)c(C3CC3)nn12 [GSK2358994] | 0 |
| c1ccc(-c2cc(-c3c[nH]nc3-c3ccccn3)ccn2)cc1 [GW576604] | 0 |
| COc1ccc(CNC(=O)NC2CCN(c3ccnc(Nc4ccc(OC)cc4)n3)C2)cc1 (centres unmarked) [GSK1379727] | 0 |
| C[C@@H](Oc1cc(-n2cnc3ccc(NC(=O)NC(C)(C)C)cc32)sc1C(N)=O)c1ccccc1Cl [GSK346294] | 0 |
| CN(C1=C(c2ccccc2)C(=O)NC1=O)c1ccccc1 [SB-334860] | 0 |

These compounds were tested on MARK1. Conditions: concentration: 1 μM, replicates: in singlicate; n = 1.

| Compound | %Inh [%] |
| --- | --- |
| Cc1ccc(C(=O)NCC(N)=O)cc1-n1c(C)cc(OCc2ccc(F)cc2F)c(Br)c1=O | 24 |
| CCn1cnc2c(N)ncnc21 [GW345098] | 0 |
| O=C(NCCNc1ccnc(Nc2ccc(F)cc2)n1)c1cc2ccccc2s1 [GSK1379874] | 0 |
| Cc1cccc(-c2nc(-c3ccc(S(C)(=O)=O)cc3)sc2-c2ccncc2)c1 | 34 |
| Cl.Oc1cccc(Nc2ccnc3cc(-c4ccncc4)ccc23)c1 [GW494601] | 6 |
| O=C(NOCC1CC1)c1ccc(F)c(F)c1Nc1ccc(I)cc1Cl | 0 |
| N#Cc1ccc(-c2cc(-c3c[nH]nc3-c3ccccn3)ccn2)cc1 [GW693028] | 0 |
| Cc1c2ccc(N(C)c3ccnc(Nc4cccc(S(N)(=O)=O)c4)n3)cc2nn1Cc1ccccc1.Cl.Cl [GW787226] | 18 |
| CN1c2ccc(CNc3ccc(F)cc3)cc2-c2c(cnn2C)S1(=O)=O | 3 |
| CC(=O)Nc1ccc(COc2ccc(Nc3ccnc4cc(-c5ccccn5)ccc34)cc2)cc1.Cl [GW440148] | 0 |
| COCCNC(=O)c1ccc(-c2cc(C(=O)NC3CC3)cc(F)c2C)cc1 [GW868318] | 27 |
| Cl.Nc1ncnc2occ(-c3ccc(NC(=O)Nc4cc(C(F)(F)F)ccc4F)cc3)c12 [SB-707548] | 0 |
| N#Cc1c(N2CCOCC2)sc(-c2ccn[nH]2)c1-c1ccc(Cl)cc1 | 1 |
| COc1cc2ncn(-c3cc(OCc4sccc4Cl)c(C(N)=O)s3)c2cc1OC [GSK448459] | 0 |
| CNc1ncnc2[nH]ncc12 [SKF-18355] | 23 |
| O=C1Cc2cc(Nc3nc(NCc4cccc(S(=O)(=O)C(F)(F)F)c4)ncc3C(F)(F)F)ccc2N1 | 5 |
| CC(C)Oc1ccc2c(-c3ccnc(Nc4ccc(N5CCN(C)CC5)cc4)n3)cnn2n1 [GW696155] | 50 |

| Compound | %Inh [%] |
| --- | --- |
| NCC(NC(=O)c1cc(-c2cn[nH]c2)c(-c2ccnc3[nH]ccc23)s1)c1ccccc1.O=C(O)C(F)(F)F.O=C(O)C(F)(F)F (centres unmarked) [GSK1325775] | 0 |
| CCc1ccnc(/C=C/c2n[nH]c3cc(Sc4ccccc4C(=O)NC)ccc23)c1 | 27 |
| COc1ccc(COc2cc(-n3cnc4ccccc43)sc2C(N)=O)cc1 [GSK1024304] | 0 |
| O=c1cc(N2CCOCC2)nc2n(Cc3cccc4ccccc34)ccn12 [GSK2333389] | 0 |
| Nc1nc(-c2ccc3c(N)n[nH]c3c2)cc(N2CCCC2)n1 [GSK2227430] | 0 |
| COc1ccc(S(=O)(=O)NC2CCN(c3cc(C)nc(Nc4cccc(C#N)c4)n3)CC2)cc1.O=C(O)C(F)(F)F [GSK1653539] | 0 |
| Fc1ccc(-c2nn3c(OCC(F)(F)F)cccc3c2-c2ccncc2)cc1 [GW514784] | 0 |
| Nc1nccc(-c2c(-c3ccc(F)cc3)ncn2C2CCN(CC(F)(F)F)CC2)n1 [SB-236560] | 0 |
| NS(=O)(=O)CCc1cccc(Nc2nccc(-c3c(-c4cccc(NC(=O)c5c(F)cccc5F)c4)nn4ccccc34)n2)c1 [GSK336735] | 13 |
| O=C(NCCNc1ccnc(Nc2ccc(F)cc2)n1)Nc1ccccc1F [GSK1379880] | 0 |
| Cc1ccc(NC(=O)c2ccnc(N3CCN(C)CC3)c2)cc1-c1ccc(C(=O)NCC2CC2)cc1 [GW775604] | 12 |
| O=c1cc(N2CCOCC2)nc2n(Cc3cccc(Cl)c3Cl)c(C3CC3)nn12 [GSK2358994] | 0 |
| c1ccc(-c2cc(-c3c[nH]nc3-c3ccccn3)ccn2)cc1 [GW576604] | 0 |
| COc1ccc(CNC(=O)NC2CCN(c3ccnc(Nc4ccc(OC)cc4)n3)C2)cc1 (centres unmarked) [GSK1379727] | 0 |
| C[C@@H](Oc1cc(-n2cnc3ccc(NC(=O)NC(C)(C)C)cc32)sc1C(N)=O)c1ccccc1Cl [GSK346294] | 1 |
| CN(C1=C(c2ccccc2)C(=O)NC1=O)c1ccccc1 [SB-334860] | 0 |
